# According to PubChem BioAssay AID1210 (NMMLSC, 2008):
# The source made the active and inactive calls.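 How the source made its calls: active means blocks over 70% of labeled estradiol binding at 10 µM, or over a set limit at 100 nM; inactive means the rest.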
# Target: Estrogen receptor beta (Homo sapiens) (UniProt Q92731)
# Experiment: ERbeta ligand binders by competition, primary screen, cell-based, Cos7 ERbeta-GFP, flow cytometry (AID 1210);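 further: 0% = DMSO vehicle wells and 100% = complete loss of labeled estradiol signal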
# Conditions: fluorescent estrogen binding, at 10 µM, stronger effect = higher value
# Chain of Estrogen receptor beta (Homo sapiens) (Q92731 whole entry, looked up): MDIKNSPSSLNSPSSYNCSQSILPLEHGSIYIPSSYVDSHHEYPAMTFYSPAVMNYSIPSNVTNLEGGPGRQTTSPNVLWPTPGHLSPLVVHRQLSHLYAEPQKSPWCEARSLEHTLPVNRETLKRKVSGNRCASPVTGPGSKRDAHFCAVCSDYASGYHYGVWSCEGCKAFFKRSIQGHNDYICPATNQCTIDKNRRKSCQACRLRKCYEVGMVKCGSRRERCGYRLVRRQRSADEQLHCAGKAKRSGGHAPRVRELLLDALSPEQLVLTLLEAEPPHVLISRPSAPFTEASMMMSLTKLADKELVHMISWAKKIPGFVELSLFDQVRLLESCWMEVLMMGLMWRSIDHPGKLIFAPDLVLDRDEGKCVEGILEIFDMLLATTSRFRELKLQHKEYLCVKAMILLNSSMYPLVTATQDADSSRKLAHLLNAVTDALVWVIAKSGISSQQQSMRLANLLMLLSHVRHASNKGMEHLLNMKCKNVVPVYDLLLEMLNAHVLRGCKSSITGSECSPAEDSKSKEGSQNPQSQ
row,Compound,inhibition
1,Cc1cc(-c2ccccc2)nc2cc(C(N)=O)nn12,49% (inactive)
2,COc1ccc(C2=NN(C(=O)c3cccnc3)C(c3ccccc3)C2)cc1 (configuration not stated),41% (inactive)
3,COc1ccc(C2Nc3ccccc3C(=O)N2c2ccc(C)cc2)cc1Cn1cc([N+](=O)[O-])cn1 (configuration not stated),20% (inactive)
4,Cc1c(Cl)cccc1NS(=O)(=O)c1ccc2c(c1)C1C=CCC1C(c1ccc(C(=O)O)cc1)N2 (configuration not stated),2% (inactive)
5,CCOc1ccccc1C1C(C#N)=C(N)Nc2onc(-c3ccccc3)c21 (configuration not stated),5% (inactive)
6,COc1cc(-c2nc3ccccn3c2/N=C/c2ccccc2)ccc1O,54% (inactive)
7,Nc1ccc2oc(-c3ccc4nc[nH]c4c3)nc2c1,62% (inactive)
8,O=C1N/C(=C\c2ccc(O)cc2)C(=O)c2ccccc21,21% (inactive)
9,Oc1ccccc1-c1nnc(SCCN2CCOCC2)n1Cc1ccccc1,32% (inactive)
10,COc1ccc(CCn2c(SCC(=O)Nc3cc(C)on3)nc3ccsc3c2=O)cc1OC,66% (inactive)
11,O=C1c2ccccc2C(=O)N1/N=C/c1ccc(O)c(O)c1,58% (inactive)
12,CCc1ccc(Nc2nc(N)nc(CSc3nnnn3-c3ccccc3)n2)cc1,67% (inactive)
13,Oc1c(Cl)cc(Cl)cc1Sc1cc(Cl)cc(Cl)c1O,33% (inactive)
14,CN(C)CC(=O)N1c2ccccc2CCc2ccc(NC(=O)c3ccc(N)cc3)cc21,39% (inactive)
15,Nc1ccc(-c2nc3ccc(C(=O)O)cc3s2)cc1,65% (inactive)
16,CC(=O)Nc1nonc1-c1nc2ccccc2n1N(C(C)=O)C(C)=O,35% (active)
17,O=C(Nc1ccc2oc(-c3ccccc3F)nc2c1)c1cncc(Br)c1,63% (inactive)
18,O=c1cc(CSc2nnnn2-c2ccccc2)nc(Nc2ccc(F)cc2)[nH]1,0% (inactive)
19,O=C(Cc1cccs1)Nc1ccc(-c2nnn(CC(=O)N3CCOCC3)n2)cc1,30% (inactive)
20,Cc1ccc(C)n1-c1sccc1C(=O)O,18% (inactive)
21,CCOc1ccc(CC2S/C(=N/c3ccccn3)NC2=O)cc1 (configuration not stated),16% (inactive)
22,CCOC(=O)CSc1nn(C)c(=S)s1,47% (active)

# Same assay, conditions: fluorescent estrogen binding, ligand binding inhibition, at 0.1 µM, stronger effect = higher value
row,Compound,inhibition
1,CCCCNS(=O)(=O)c1ccc(NC(=O)C(Sc2ccccc2)c2ccccc2)cc1 (configuration not stated),14%
2,O=C(Nc1ccccc1N1CCOCC1)c1cc(-c2ccco2)nc2ccccc12,28%
3,COc1ccc(NC(=O)C(NC(=O)c2ccc(=O)[nH]c2)c2ccc(C)cc2)cc1 (configuration not stated),12%
4,Cc1oc2cc(O)ccc2c(=O)c1Oc1ccccc1,37%
5,O=C(CSc1nnc(SCC(=O)c2ccco2)s1)c1ccco1,33%
6,Cc1occc1C(=O)NCc1cccc(CNC(=O)c2ccoc2C)c1,10%
7,Cc1ccc(C)c(/C(O)=C2/C(=O)C(=O)N(CCN3CCOCC3)C2c2ccco2)c1 (configuration not stated),17%
8,Cc1ccccc1Nc1nnc(SCC(=O)NCc2ccco2)s1,18%
9,Oc1ccc(/C=N/n2c(-c3ccco3)csc2=Nc2cccnc2)c(O)c1,18%
10,COc1ccc2nc3oc(C(=O)N4CCN(c5cccc(C(F)(F)F)c5)CC4)cc3cc2c1,47%
11,COCCCn1c(Cc2csc(Nc3cccc(Cl)c3)n2)nnc1SCC(=O)OC1CCCCC1,29%
12,O=C1c2ccccc2NC(c2cccnc2)N1c1ccccc1F (configuration not stated),24%
13,Cc1cc(C)c(S(=O)(=O)/N=C2\C=CC(=O)C(Cl)=C2)c(C)c1,16%
14,COCCOC(=O)c1[nH]c2c(c1C)C(=O)CC(c1ccco1)C2 (configuration not stated),26%
15,CC1=C(SCCC#N)S/C(=C2\SC(C)=C(SCCC#N)S2)S1,11%
16,CCn1c(SCC(=O)Nc2cccc(F)c2)nnc1-c1cc2cc(Br)ccc2o1,12%
17,Cc1cc(-c2ccccc2)nc2cc(C(N)=O)nn12,14%
18,COc1ccc(C2=NN(C(=O)c3cccnc3)C(c3ccccc3)C2)cc1 (configuration not stated),12%
19,COc1ccc(C2Nc3ccccc3C(=O)N2c2ccc(C)cc2)cc1Cn1cc([N+](=O)[O-])cn1 (configuration not stated),2%
20,Cc1c(Cl)cccc1NS(=O)(=O)c1ccc2c(c1)C1C=CCC1C(c1ccc(C(=O)O)cc1)N2 (configuration not stated),12%
21,CCOc1ccccc1C1C(C#N)=C(N)Nc2onc(-c3ccccc3)c21 (configuration not stated),38%
22,COc1cc(-c2nc3ccccn3c2/N=C/c2ccccc2)ccc1O,9%
23,Nc1ccc2oc(-c3ccc4nc[nH]c4c3)nc2c1,2%
24,O=C1N/C(=C\c2ccc(O)cc2)C(=O)c2ccccc21,1%
25,Oc1ccccc1-c1nnc(SCCN2CCOCC2)n1Cc1ccccc1,41%
